The source of these data is PubChem BioAssay.

By inhibition is commonly meant the change of the read-out against control, counted positive when it falls.

The structures appear in SMILES notation. A number with no mark means an inactive call. For some of these results: Entries with a potency or affinity are not part of this list. Active and inactive are the calls of the source. Unless noted, the rule behind the calls is not given here.

Experiment [1] can be described thus: antimalarial activity against Dd2 strain (AID 2302;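 active = growth inhibition above 50% at the single 2 µM test dose, taken to imply half-maximal potency below 2 µM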;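 note: 0% = DMSO untreated growth and 100% = chloroquine plus artemisinin killed control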). To be noted: P. falciparum Dd2 in RBCs, LDH growth readout, 72 h; at 2 µM; active compounds read high.
Experiment [2] can be described thus: human hepatoma cell viability loss – ATP luminescence, cytotoxicity control for P. falciparum antimalarial project, primary screen (AID 2303;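 active = inhibition above 50%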;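 note: 0% = DMSO wells and 100% = digitonin-killed cells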). To be noted: HepG2 viability, 24-48 h, at 10 µM, active compounds read high.
The target in experiment [3] is L-lactate dehydrogenase (Plasmodium falciparum (isolate CDC / Honduras)) (UniProt Q27743). In words: PfLDH activity inhibition – cell lysate, 3D7 strain, counter-screen for P. falciparum growth inhibition project (AID 2304).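 Note: 0% = vehicle and 100% = reference inhibitor.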 To be noted: P. falciparum 3D7 crude extract, LDH APAD/NBT absorbance; at 2 µM; active compounds read high. In general terms: Counterscreens check selectivity or assay interference.
Sequence of L-lactate dehydrogenase (Plasmodium falciparum (isolate CDC / Honduras)) (Q27743 whole entry, looked up): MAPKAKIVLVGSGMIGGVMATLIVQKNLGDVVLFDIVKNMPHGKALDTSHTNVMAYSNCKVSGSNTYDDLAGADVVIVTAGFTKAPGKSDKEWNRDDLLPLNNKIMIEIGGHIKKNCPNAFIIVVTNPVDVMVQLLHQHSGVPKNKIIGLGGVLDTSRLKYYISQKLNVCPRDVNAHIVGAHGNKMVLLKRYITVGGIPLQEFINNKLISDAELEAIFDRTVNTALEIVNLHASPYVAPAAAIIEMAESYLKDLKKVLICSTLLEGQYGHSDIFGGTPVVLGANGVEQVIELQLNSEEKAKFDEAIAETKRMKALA

Experiment [4] can be described thus: inhibition of 3D7 malaria parasite growth – strain 3D7 (AID 2306).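 Note: 0% = DMSO wells and 100% = chloroquine plus artemisinin control wells.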 To be noted: P. falciparum 3D7 erythrocytic growth, LDH absorbance, 72 h; at 2 µM; active compounds read high.
Experiment [5] has as its target Calcium-dependent protein kinase 1 (Plasmodium falciparum (isolate 3D7)) (UniProt P62344). In words: PfCDPK1 kinase inhibitors, biochemical, TCAMS library (AID 1159585; cut-off not given, nearly all actives have IC50 up to about 0.98 µM;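 note: inhibitors leave more ATP so luminescence rises with inhibition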). To be noted: recombinant PfCDPK1, Kinase-Glo ATP depletion luminescence.
For experiment [6], the target named is Plasmodium falciparum protein kinase 6 (PK6, PF3D7_1337100) (UniProt Q8IDW1). As to the kind of experiment: PfPK6 kinase inhibitors, biochemical, TCAMS library (AID 1159586). To be noted: recombinant PfPK6, Kinase-Glo ATP depletion luminescence. On the technique in general: In Kinase-Glo more light means more ATP remaining.
Sequence of Plasmodium falciparum protein kinase 6 (PK6, PF3D7_1337100) (Q8IDW1 1-305): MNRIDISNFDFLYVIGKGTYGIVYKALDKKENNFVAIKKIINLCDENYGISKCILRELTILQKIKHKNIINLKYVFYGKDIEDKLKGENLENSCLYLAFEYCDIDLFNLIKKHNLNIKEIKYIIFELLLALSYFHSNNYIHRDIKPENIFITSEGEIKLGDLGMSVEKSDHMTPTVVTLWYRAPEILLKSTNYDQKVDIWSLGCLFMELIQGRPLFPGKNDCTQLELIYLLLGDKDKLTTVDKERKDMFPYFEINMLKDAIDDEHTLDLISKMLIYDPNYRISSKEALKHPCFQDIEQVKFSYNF
Experiment [7] concerns the target Protein kinase 7 (PK7), Plasmodium falciparum 3D7 (PF3D7_0213400) (UniProt Q7YTF7). As to the kind of experiment: inhibition of Plasmodium PK7 catalytic activity – biochemical, TCAMS antimalarial set, Kinase-Glo luminescence (AID 1159587). To be noted: recombinant PfPK7, Kinase-Glo ATP depletion luminescence.
In experiment [8] the target is Calcium-dependent protein kinase 4 (Plasmodium falciparum (isolate 3D7)) (UniProt Q8IBS5). As to the kind of experiment: PfCDPK4 kinase inhibitors, biochemical, TCAMS library (AID 1159588; cut-off not given, nearly all actives have IC50 up to about 0.91 µM). To be noted: recombinant PfCDPK4, Kinase-Glo ATP depletion luminescence.
Sequence of Calcium-dependent protein kinase 4 (Plasmodium falciparum (isolate 3D7)) (Q8IBS5 whole entry, looked up): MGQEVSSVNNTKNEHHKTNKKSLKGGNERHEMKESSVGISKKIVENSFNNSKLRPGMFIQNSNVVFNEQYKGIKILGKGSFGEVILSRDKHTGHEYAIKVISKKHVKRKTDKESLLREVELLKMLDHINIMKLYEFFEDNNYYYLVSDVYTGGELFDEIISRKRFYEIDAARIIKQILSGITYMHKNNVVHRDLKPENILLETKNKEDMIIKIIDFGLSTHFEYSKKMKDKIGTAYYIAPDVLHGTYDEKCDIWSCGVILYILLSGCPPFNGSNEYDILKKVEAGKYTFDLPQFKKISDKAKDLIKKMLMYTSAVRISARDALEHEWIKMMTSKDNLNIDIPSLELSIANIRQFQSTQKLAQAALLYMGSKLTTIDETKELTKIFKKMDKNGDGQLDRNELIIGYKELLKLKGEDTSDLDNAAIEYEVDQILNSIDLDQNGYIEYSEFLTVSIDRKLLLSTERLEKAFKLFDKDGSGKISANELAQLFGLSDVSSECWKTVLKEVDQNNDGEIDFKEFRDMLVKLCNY

Sequence of Protein kinase 7 (PK7), Plasmodium falciparum 3D7 (PF3D7_0213400) (Q7YTF7 1-343): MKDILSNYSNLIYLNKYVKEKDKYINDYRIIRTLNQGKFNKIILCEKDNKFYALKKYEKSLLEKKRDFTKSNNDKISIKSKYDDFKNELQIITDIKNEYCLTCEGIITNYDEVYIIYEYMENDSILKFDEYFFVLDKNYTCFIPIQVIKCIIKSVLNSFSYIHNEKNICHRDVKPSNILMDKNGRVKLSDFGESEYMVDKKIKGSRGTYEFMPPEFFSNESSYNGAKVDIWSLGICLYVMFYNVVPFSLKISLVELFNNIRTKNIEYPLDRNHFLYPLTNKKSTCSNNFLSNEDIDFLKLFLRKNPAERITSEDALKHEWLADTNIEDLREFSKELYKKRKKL
Sequence of Calcium-dependent protein kinase 1 (Plasmodium falciparum (isolate 3D7)) (P62344 whole entry, looked up): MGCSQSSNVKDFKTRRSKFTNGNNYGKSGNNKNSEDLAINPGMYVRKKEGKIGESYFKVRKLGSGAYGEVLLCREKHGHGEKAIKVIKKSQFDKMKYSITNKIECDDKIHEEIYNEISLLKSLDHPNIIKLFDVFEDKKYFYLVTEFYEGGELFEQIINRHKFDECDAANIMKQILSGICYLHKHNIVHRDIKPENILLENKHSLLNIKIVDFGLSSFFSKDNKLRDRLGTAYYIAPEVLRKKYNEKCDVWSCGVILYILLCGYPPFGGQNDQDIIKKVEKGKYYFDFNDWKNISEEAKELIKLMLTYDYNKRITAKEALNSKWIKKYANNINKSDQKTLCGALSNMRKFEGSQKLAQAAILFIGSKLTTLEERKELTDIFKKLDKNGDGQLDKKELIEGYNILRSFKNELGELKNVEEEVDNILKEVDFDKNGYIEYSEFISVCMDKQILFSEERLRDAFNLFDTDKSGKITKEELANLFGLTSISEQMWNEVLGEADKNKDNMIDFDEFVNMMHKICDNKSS

For `O=C(Nc1ccc(Cl)cc1)c1ccc(S(=O)(=O)NCC2CCN(CC3CCCCC3)CC2)cc1`, the growth inhibition is 8% in experiment [1] and 93% (active) in experiment [4]. The inhibition in experiment [2] was 40%; in experiment [3], -2%. The result in experiment [5], in experiment [6], in experiment [7] and in experiment [8] was inactive.
As for `CCNc1cc(C(=O)N[C@@H](Cc2ccccc2)[C@H](O)CNC(C)(C)CCCC(C)C)cc(N2CCCC2=O)c1`, the growth inhibition in experiment [1] was 81% (active); in experiment [4], 100% (active). Moreover, the inhibition in experiment [2] is -12%; in experiment [3] it was -1%. The outcome in experiment [5], in experiment [6], in experiment [7] and in experiment [8] was inactive.
Regarding `Cc1cc(-c2ccc(CNCCc3cccs3)cc2)ccc1S(=O)(=O)NCc1ccccc1`, the growth inhibition is -2% in experiment [1] and 94% (active) in experiment [4]. Besides, the inhibition in experiment [2] was 28%; in experiment [3], 3%. The outcome in experiment [5], in experiment [6], in experiment [7] and in experiment [8] was inactive.
`CCN(CC)CCN(Cc1ccc(-c2ccc(C(F)(F)F)cc2)cc1)C(=O)Cn1cc(Cc2cnn(C)c2)c(=O)nc1/C=C/c1cccc(F)c1F`: the growth inhibition in experiment [1] was 98% (active); in experiment [4], 95% (active). The figures for the inhibition in experiment [2] and in experiment [3] were 11% and -2%, respectively. The outcome in experiment [5], in experiment [6], in experiment [7] and in experiment [8] was inactive.
For `COc1ccc(Cn2c(Nc3cccc(C(F)(F)F)c3)nc3cc(C(=O)NCCN4CCCC4)ccc32)cc1Cl`, the values for the growth inhibition in experiment [1] and in experiment [4] were 54% (active) and 97% (active), respectively. Further, the inhibition in experiment [2] was 11%; in experiment [3], 2%. Further, the outcome in experiment [5], in experiment [6], in experiment [7] and in experiment [8] was inactive.
Turning to `N#Cc1cc(C(=O)c2cc(Br)ccc2O)cn(C2CCCCC2)c1=O`, the growth inhibition in experiment [1] is 9%; in experiment [4], 89% (active). The inhibition in experiment [2] and in experiment [3] was 3% each time. For the same compound, the outcome in experiment [5], in experiment [6], in experiment [7] and in experiment [8] was inactive.
Consider `CC(C)NCc1cccc(-c2ccc(NC(=O)c3ccc(F)cc3)cc2)c1`, for which the growth inhibition in experiment [1] was 3%; in experiment [4], 92% (active). Also, the inhibition in experiment [2] was 7%; in experiment [3] it was -1%. In addition, the outcome in experiment [5], in experiment [6], in experiment [7] and in experiment [8] was inactive.
For `CNc1ccc(CNCc2ccc(-c3ccc(-c4nc5ccc(C(F)(F)F)cc5[nH]4)cc3)cc2)cc1`, the growth inhibition was 98% (active) in experiment [1] and 101% (active) in experiment [4]. In addition, the inhibition is 53% (active) in experiment [2] and -3% in experiment [3]. The outcome in experiment [5], in experiment [6], in experiment [7] and in experiment [8] was inactive.
Consider `COc1ccc2nccc([C@@H](O)CN3CCC(NCc4cc5cc([N+](=O)[O-])ccc5[nH]4)CC3)c2c1`, for which the growth inhibition in experiment [1] was 57% (active); in experiment [4], 99% (active). Also, the results for the inhibition in experiment [2] and in experiment [3] were 29% and 4%, respectively. Also, the result in experiment [5], in experiment [6], in experiment [7] and in experiment [8] was inactive.
Turning to `CC(=O)Nc1ccc(CN(C)C2CCN(c3cc(NC(=O)c4cccc(C)c4)ccn3)CC2)cc1`, the values for the growth inhibition in experiment [1] and in experiment [4] were 13% and 94% (active), respectively. Also, the inhibition in experiment [2] is -2%; in experiment [3], -1%. Also, the result in experiment [5], in experiment [6], in experiment [7] and in experiment [8] was inactive.
With `CC(C)N(Cc1ccc(-c2ccc(C(F)(F)F)cc2)cc1)C(=O)Cn1c(CCc2cccc(F)c2F)cc(=O)c2ccc(CCCN3CCCCC3)cc21`, the growth inhibition is 82% (active) in experiment [1] and 100% (active) in experiment [4]. Further, the results for the inhibition in experiment [2] and in experiment [3] were 99% (active) and 7%, respectively. Moreover, the outcome in experiment [5], in experiment [6], in experiment [7] and in experiment [8] was inactive.
On to `Cc1cc(N[C@@H](Cc2ccccc2)C(=O)NCCOc2ccccc2)nc(Nc2ccccc2)n1`, for which the growth inhibition is 63% (active) in experiment [1] and 100% (active) in experiment [4]. Further, the inhibition is 2% in experiment [2] and -2% in experiment [3]. In addition, the result in experiment [5], in experiment [6], in experiment [7] and in experiment [8] was inactive.
For the compound `COc1ccc(CCNCCCCCCNCCc2ccc(Cl)c3ccccc23)cc1OC`, the values for the growth inhibition in experiment [1] and in experiment [4] were 28% and 100% (active), respectively. For the same compound, the figures for the inhibition in experiment [2] and in experiment [3] were 100% (active) and 6%, respectively. For the same compound, the result in experiment [5], in experiment [6], in experiment [7] and in experiment [8] was inactive.
As to `Brc1ccccc1CNc1ccnc(NCCn2ccnc2)n1`, the growth inhibition in experiment [1] was 33%; in experiment [4] it was 99% (active). For the same compound, the inhibition was 72% (active) in experiment [2] and 4% in experiment [3]. For the same compound, the outcome in experiment [5], in experiment [6], in experiment [7] and in experiment [8] was inactive.
In the case of `Cc1cccc2[nH]c(-c3ccc(-c4cccc(NC(=O)Nc5ccc(F)c(F)c5F)c4)cc3)nc12`, the growth inhibition in experiment [1] was 89% (active); in experiment [4] it was 100% (active). For the same compound, the inhibition in experiment [2] is 40%; in experiment [3], 2%. The outcome in experiment [5], in experiment [6], in experiment [7] and in experiment [8] was inactive.
As for `CCN(CC)CCN(Cc1ccc(-c2ccc(C(F)(F)F)s2)cc1)C(=O)Cn1c(CCc2cccc(F)c2F)nc(=O)c2ccccc21`, the growth inhibition was 31% in experiment [1] and 94% (active) in experiment [4]. The inhibition was 43% in experiment [2] and 3% in experiment [3]. The outcome in experiment [5], in experiment [6], in experiment [7] and in experiment [8] was inactive.
As to `COc1ccc(NC(=O)C2c3ccccc3C(=O)N(C3CCCC3)C2c2cccs2)c(OC)c1` (stereo not given), the growth inhibition in experiment [1] is 54% (active); in experiment [4], 84% (active). For the same compound, the inhibition was 3% in experiment [2] and 4% in experiment [3]. In addition, the result in experiment [5], in experiment [6], in experiment [7] and in experiment [8] was inactive.
As for `Cc1cc(NN=Cc2ccccn2)c2cc(C(F)(F)F)ccc2n1`, the results for the growth inhibition in experiment [1] and in experiment [4] were 100% (active) and 102% (active), respectively. Besides, the inhibition in experiment [2] is -10%; in experiment [3], -4%. The result in experiment [5], in experiment [6], in experiment [7] and in experiment [8] was inactive.
In the case of `COC(=O)c1ccc2[nH]cc(C3CCN(CCC4CCN(C(=O)/C=C/c5ccc(Cl)c(Cl)c5)CC4)CC3)c2c1`, the growth inhibition in experiment [1] was 59% (active); in experiment [4] it was 97% (active). Besides, the inhibition in experiment [2] is 24%; in experiment [3], 1%. Besides, the outcome in experiment [5], in experiment [6], in experiment [7] and in experiment [8] was inactive.
As to `N=C(N)c1ccc(-c2cc3ccc(C(=N)N)cc3[nH]2)cc1`, the growth inhibition in experiment [1] and in experiment [4] was 99% (active) throughout. In addition, the inhibition is 18% in experiment [2] and -2% in experiment [3]. For the same compound, the outcome in experiment [5], in experiment [6], in experiment [7] and in experiment [8] was inactive.
